Measured values as given in PubChem BioAssay AID485314 (National Center for Advancing Translational Sciences (NCATS), 2010).
In all, about 340,000 compounds went through this assay and about 4,500 (1.3%) were called active. Not shown: some 5% with an inconclusive outcome. What follows is part of a selection rich in actives, with near analogues and random picks from the rest. Values without a mark were called inactive. Calls come from the whole dose curve; as a rule, active = well fitted inhibition curve with a large enough effect; inconclusive = small, poorly fitted or top-dose-only effect, or another doubt; inactive = no such curve, though single readings can be large or run the other way.
% is set by controls: 0 for no effect and ±100 for the full control effect; potency is the fitted concentration of half-maximal effect.

These molecules were tested against DNA polymerase beta (Homo sapiens) (UniProt P06746) (assay: qHTS Assay for Inhibitors of DNA Polymerase Beta). Conditions: Pol beta primer extension/strand displacement, fluorescence kinetic; series mostly up to 114 µM; activity change, negative = inhibition: at the top concentration.
Method in brief: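 Values derive from four-parameter Hill fits of normalized kinetic data: reads at 0 and 10 min following addition of 50 nM substrate to 10 nM Pol beta preincubated 15 min with compound.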
In the case of `CCOc1ccccc1C(=O)NCc1ccc2c(c1)CCN2C(=O)c1ccc(F)cc1`, the “activity change, negative = inhibition” value is reported as 7.58%. In the case of `COC(=O)COc1ccc2c(c1C)O/C(=C\c1ccco1)C2=O`, the Potency is reported as 50.1 µM (active). For `CCSC1=C(C#N)C(=O)n2c1cc1c2CCCC1`, the Potency was 39.8 µM (active). `Fc1ccc(Nc2nc(SCc3ccccc3Cl)nc3ccccc23)cc1` was tested, and the “activity change, negative = inhibition” value was 4.9%. In the case of `O=C(Cc1ccc([N+](=O)[O-])cc1)N/N=C/c1ccco1`, the “activity change, negative = inhibition” value is reported as 5.52%. In the case of `CCc1nc2c(cnn2-c2ccc(C)cc2)c(=O)n1-c1ccc(C)cc1`, the “activity change, negative = inhibition” value is reported as -17.5%. With `Cc1nn(-c2ccc(N3CCCCC3)nn2)c(C)c1CCC(=O)NCc1ccccc1F` the “activity change, negative = inhibition” value was 4.44%. In the case of `O=C(NCCc1csc(-c2ccc(C(F)(F)F)cc2)n1)C(=O)Nc1ccc(F)c(Cl)c1`, the “activity change, negative = inhibition” value is reported as 9.52%. In the case of `COc1cc(CNCCSc2nnnn2C)ccc1OCc1ccc(Cl)cc1Cl`, the “activity change, negative = inhibition” value is reported as -25.4%. For `COc1ccc(Nc2ncc3c(n2)CCN(C(=O)OC(C)(C)C)C3)cc1`, the “activity change, negative = inhibition” value was 2.37%. `COc1ccc(/C=N\NC(=O)c2sc(N)nc2C)cc1OC` was tested, and the Potency was 17.8 µM (active). In the case of `Cc1cccc(NC(=O)CSc2ncc(-c3ccccc3)[nH]2)c1C`, the “activity change, negative = inhibition” value is reported as 0.698%. In the case of `O=S(=O)(NCC1OCCc2ccccc21)c1ccccc1` (stereo not given), the “activity change, negative = inhibition” value is reported as -16.7%. For `O=C(CSc1nccn1C1CCCC1)Nc1cc(C(F)(F)F)ccc1Cl`, the “activity change, negative = inhibition” value was 6.31%. In the case of `CSC1=N/C(=C\C=C\c2cccs2)C(=O)S1`, the Potency is reported as 20 µM (active). With `COc1ccccc1CCNC(=O)c1cccn1-c1nnc(N2CCCCC2)s1` the “activity change, negative = inhibition” value was -3.75%. With `O=C(N/N=C/C=C/c1ccco1)c1cccs1` the Potency was 25.1 µM (active). For `Cc1nc2c(-c3ccc(F)cc3)c(C)nn2c(C)c1CCC(=O)NCc1ccco1`, the “activity change, negative = inhibition” value was 36%. In the case of `CCOc1ccc(-n2c(O)c(/C=N/c3ccnn3Cc3ccncc3)c3ccccc3c2=O)cc1`, the “activity change, negative = inhibition” value is reported as 11.5%. `CCCn1c(NCc2ccc(N(CC)CC)cc2)nc2ccccc21` was tested, and the “activity change, negative = inhibition” value was -0.488%. `O=C1c2cccc3cccc(c23)C(=O)N1CCCCCc1n[nH]c(=S)o1` was tested, and the “activity change, negative = inhibition” value was 0.636%. For `O=C(COc1ccc(-n2cnnn2)cc1)Nc1ccccc1Cl`, the Potency was 28.2 µM (active). In the case of `O=S(=O)(NCC(c1ccccc1)N1CCc2ccccc21)c1ccccc1` (stereo not given), the “activity change, negative = inhibition” value is reported as 24.4%. With `CC(C)(C)C(=O)CSc1nc2ccccc2o1` the “activity change, negative = inhibition” value was 4.4%. For `COc1ccc(NC(=O)CSc2nc(N)c(-c3ccccc3)c(=O)[nH]2)cc1`, the “activity change, negative = inhibition” value was 17.3%. With `Cc1c(C(=O)N2CCCC2)oc2c1-c1nn(CC(=O)NCc3ccc(OC(C)C)cc3)cc1CC2` the “activity change, negative = inhibition” value was 2.91%. In the case of `CC(=O)NC1C(Oc2ccc(C)cc2)OC2COC(c3ccco3)OC2C1O` (stereo not given), the “activity change, negative = inhibition” value is reported as -3.84%. `CC(=O)c1ccc(NC(=O)CSc2nc(-c3ccccc3F)nc3c2c(=O)n(C)c(=O)n3C)cc1` was tested, and the “activity change, negative = inhibition” value was 15.7%. In the case of `O=C(CSc1nc2ccccc2nc1Cc1ccccc1)N1CCCCC1`, the “activity change, negative = inhibition” value is reported as -23.8%. For `CC1CN(C(=O)N2CCC(C(=O)NCc3cccs3)CC2)c2ccccc2O1` (stereo not given), the “activity change, negative = inhibition” value was -7.1%. `O=C(N/N=C/c1ccccn1)c1cccc(NC(=O)c2ccc(Cl)cc2)c1` was tested, and the “activity change, negative = inhibition” value was 32.1%. `O=C(Nc1ccc(S(=O)(=O)N2CCCCC2)cc1)c1cnccn1` was tested, and the “activity change, negative = inhibition” value was -16.3%. With `CCn1c(C)c(C)c2cc(C(=O)NCCc3cc(OC)ccc3OC)ccc21` the “activity change, negative = inhibition” value was -1.85%. In the case of `O=C(c1cnn(-c2ccc(F)cc2)c1-n1cccc1)N1CCN(c2ccc(F)cc2)CC1`, the “activity change, negative = inhibition” value is reported as 1.09%. With `Cc1ccc(CNC(=O)CCc2c(C)nn(-c3ccc(N4CCCC4)nn3)c2C)cc1` the “activity change, negative = inhibition” value was 2.86%. With `O=C(/C=C/c1ccccc1)N1CCN(Cc2cc(=O)n3nc(-c4ccccc4F)sc3n2)CC1` the “activity change, negative = inhibition” value was 5.97%. For `CC(C)(C)c1ccc(OCC(=O)N2CCC(c3nc4ccccc4s3)CC2)cc1`, the “activity change, negative = inhibition” value was 10.9%. With `COc1ccc(N2CCN(c3nc(-c4ccccc4F)nc4ccccc34)CC2)cc1` the “activity change, negative = inhibition” value was -10.7%. In the case of `CCOc1cccc(NC(=O)CSc2ncc(-c3ccc(Cl)cc3)[nH]2)c1`, the “activity change, negative = inhibition” value is reported as -0.737%. In the case of `CN1C(=O)/C(=C/c2ccco2)SC1=Nc1cccc(C(=O)O)c1`, the Potency is reported as 17.8 µM (active). With `CCOC(=O)Cc1csc(NC(=O)COc2ccc3c(C)cc(=O)oc3c2)n1` the Potency was 44.7 µM (active). With `O=C(Cc1ccc(S(=O)(=O)N2CCCC2)s1)NC1CCCCCC1` the Potency was 31.6 µM (active). `COc1ccc(C(=O)Nc2cccc(C(=O)OCc3cc(=O)n4c5c(sc4n3)CCCC5)c2)cc1` was tested, and the “activity change, negative = inhibition” value was -16.3%. With `CCOc1ccccc1CNC(=O)Nc1cn(CC(C)C)c(=O)c2ccccc12` the “activity change, negative = inhibition” value was 5.13%. With `CCOC(=O)c1c(C)oc2nc(C)nc(N3CCN(c4ccc(OC)cc4)CC3)c12` the “activity change, negative = inhibition” value was -15.6%. In the case of `O=S(=O)(c1ccccc1)c1nc(-c2ccc(Cl)cc2Cl)oc1N1CCCCC1`, the “activity change, negative = inhibition” value is reported as 2.22%. For `O=C(CSc1ncc(-c2ccccc2)[nH]1)Nc1ccc(F)cc1F`, the “activity change, negative = inhibition” value was 1.98%. For `O=C(N/N=C/c1ccccn1)c1ccc(S(=O)(=O)N2CCCCCC2)cc1`, the Potency was 20 µM (active). `CCN(CCCNC(=O)c1cc(Nc2ccc(OC)cc2)nc2ccccc12)c1cccc(C)c1` was tested, and the “activity change, negative = inhibition” value was 30.8%. For `CCN1/C(=C\c2ccc3ccccc3[n+]2CC)Sc2cc(C)ccc21`, the Potency was 25.1 µM (active).
